Reference: publication PMC7862700, “An all-to-all approach to the identification of sequence-specific readers for epigenetic DNA modifications on cytosine”

target: T1, GABPA (Homo sapiens, UniProt Q06546 1-454); assay: DAPPL (digital affinity profiling via proximity ligation, sequencing); 10 mM Tris-HCl pH 7.5, 50 mM NaCl, 1 mM DTT, 4% glycerol, room temperature, 30 min; GST-TFs on glutathione beads, 16-mer random dsDNA library, 0.1% formaldehyde crosslink after washing; high values mean tight binding; details: protein: recombinant; tags: N-terminal GST; dsDNA, one strand shown
T1 sequence: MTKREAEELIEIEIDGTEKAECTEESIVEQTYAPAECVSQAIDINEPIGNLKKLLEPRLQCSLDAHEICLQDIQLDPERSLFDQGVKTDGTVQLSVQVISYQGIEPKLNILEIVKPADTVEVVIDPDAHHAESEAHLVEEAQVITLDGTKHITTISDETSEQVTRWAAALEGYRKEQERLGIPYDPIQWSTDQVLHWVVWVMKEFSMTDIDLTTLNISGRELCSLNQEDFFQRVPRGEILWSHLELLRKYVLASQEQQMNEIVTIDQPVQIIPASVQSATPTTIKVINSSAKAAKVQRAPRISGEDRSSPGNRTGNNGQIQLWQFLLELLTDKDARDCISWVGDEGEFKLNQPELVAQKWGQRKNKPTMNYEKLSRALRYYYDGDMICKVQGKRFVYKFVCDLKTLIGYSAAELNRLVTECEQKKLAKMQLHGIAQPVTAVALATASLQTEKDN
Summary of the method: (§1)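 Beads coated with glutathione captured GST-fused human transcription factors that had been expressed in yeast, and the factors were then given DNA barcodes and pooled with a tag-only sample. The pools were incubated with 200 nmole of a random double-stranded 16-mer DNA library in Tris/NaCl/DTT/glycerol buffer for 30 min at room temperature, washed, crosslinked with 0.1% formaldehyde and proximity-ligated with BsaI/T4 ligase at 37 °C for 1 h. PCR amplification and Illumina NextSeq500 sequencing came last. Binding signal is each hexamer's read frequency for a factor divided by its frequency for the tag-only sample.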

| Sequence | binding signal |
| --- | --- |
| AAACGG | 1.13 fold enrichment (6-mer frequency, TF over GST control) |
| CCTGTA | 1.12 fold enrichment (6-mer frequency, TF over GST control) |
| TACAGG | 1.21 fold enrichment (6-mer frequency, TF over GST control) |
| ACCGCC | 1.35 fold enrichment (6-mer frequency, TF over GST control) |
| ATCACA | 1.11 fold enrichment (6-mer frequency, TF over GST control) |
| CCTACC | 1.39 fold enrichment (6-mer frequency, TF over GST control) |
| TGCTGA | 1.07 fold enrichment (6-mer frequency, TF over GST control) |
| TGCAAT | 1.15 fold enrichment (6-mer frequency, TF over GST control) |
| TGTATA | 1.02 fold enrichment (6-mer frequency, TF over GST control) |
| GGCTTA | 1.17 fold enrichment (6-mer frequency, TF over GST control) |
| AAAGGG | 1.22 fold enrichment (6-mer frequency, TF over GST control) |
| GCCTCC | 1.23 fold enrichment (6-mer frequency, TF over GST control) |
| GATATC | 1.37 fold enrichment (6-mer frequency, TF over GST control) |
| TACCCA | 1.12 fold enrichment (6-mer frequency, TF over GST control) |
| CTGACC | 1.41 fold enrichment (6-mer frequency, TF over GST control) |
| CCATCA | 1.22 fold enrichment (6-mer frequency, TF over GST control) |
| TACGTC | 1.13 fold enrichment (6-mer frequency, TF over GST control) |
| ATACGT | 1.11 fold enrichment (6-mer frequency, TF over GST control) |
| GGATAT | 1.45 fold enrichment (6-mer frequency, TF over GST control) |
| GGTCTA | 1.06 fold enrichment (6-mer frequency, TF over GST control) |

target: T2, ERG (Homo sapiens, UniProt P11308 1-479); assay: as above; details: protein: recombinant; tags: N-terminal GST; dsDNA, one strand shown
T2 sequence: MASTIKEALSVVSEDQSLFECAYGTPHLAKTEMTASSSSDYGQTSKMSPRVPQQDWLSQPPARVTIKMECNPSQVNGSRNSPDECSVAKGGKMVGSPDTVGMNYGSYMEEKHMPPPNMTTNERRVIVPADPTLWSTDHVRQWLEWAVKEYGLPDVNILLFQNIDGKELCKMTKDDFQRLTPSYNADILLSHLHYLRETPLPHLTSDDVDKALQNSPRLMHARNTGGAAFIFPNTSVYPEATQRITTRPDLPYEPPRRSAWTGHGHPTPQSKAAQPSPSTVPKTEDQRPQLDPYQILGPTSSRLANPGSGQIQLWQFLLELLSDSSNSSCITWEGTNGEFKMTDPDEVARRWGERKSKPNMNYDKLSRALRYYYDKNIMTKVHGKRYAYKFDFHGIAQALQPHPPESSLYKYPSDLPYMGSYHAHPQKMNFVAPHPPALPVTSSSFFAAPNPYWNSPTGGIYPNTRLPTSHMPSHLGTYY
Summary of the method: as §1

| Sequence | binding signal |
| --- | --- |
| TACCGC | 1.08 fold enrichment (6-mer frequency, TF over GST control) |
| TGCATA | 1.11 fold enrichment (6-mer frequency, TF over GST control) |
| AAGTCA | 1.26 fold enrichment (6-mer frequency, TF over GST control) |
| CGCTCA | 1.25 fold enrichment (6-mer frequency, TF over GST control) |
| TCACCC | 1.13 fold enrichment (6-mer frequency, TF over GST control) |
| CTCAGT | 1.13 fold enrichment (6-mer frequency, TF over GST control) |
| CCTCGG | 1.2 fold enrichment (6-mer frequency, TF over GST control) |
| TGATGT | 1.13 fold enrichment (6-mer frequency, TF over GST control) |
| TCCGTT | 1.68 fold enrichment (6-mer frequency, TF over GST control) |
| CGGTTT | 1.33 fold enrichment (6-mer frequency, TF over GST control) |
| CTACGT | 1.19 fold enrichment (6-mer frequency, TF over GST control) |
| TCACAT | 1.29 fold enrichment (6-mer frequency, TF over GST control) |
| TCAATG | 1.1 fold enrichment (6-mer frequency, TF over GST control) |
| ACCACT | 1.27 fold enrichment (6-mer frequency, TF over GST control) |
| TTGTTG | 1.1 fold enrichment (6-mer frequency, TF over GST control) |
| GGCATT | 1.04 fold enrichment (6-mer frequency, TF over GST control) |
| ACCTTG | 1.1 fold enrichment (6-mer frequency, TF over GST control) |
| AACGGC | 1.18 fold enrichment (6-mer frequency, TF over GST control) |
| TCATGC | 1.11 fold enrichment (6-mer frequency, TF over GST control) |
| AAACGG | 1.3 fold enrichment (6-mer frequency, TF over GST control) |

| Sequence | binding signal |
| --- | --- |
| CCTGTA | 1.28 fold enrichment (6-mer frequency, TF over GST control) |
| TACAGG | 1.22 fold enrichment (6-mer frequency, TF over GST control) |
| ACCGCC | 1.27 fold enrichment (6-mer frequency, TF over GST control) |
| ATCACA | 1.02 fold enrichment (6-mer frequency, TF over GST control) |
| CCTACC | 1.29 fold enrichment (6-mer frequency, TF over GST control) |
| TGCTGA | 1.01 fold enrichment (6-mer frequency, TF over GST control) |
| TGCAAT | 1.09 fold enrichment (6-mer frequency, TF over GST control) |
| TGTATA | 1.03 fold enrichment (6-mer frequency, TF over GST control) |
| GGCTTA | 1.04 fold enrichment (6-mer frequency, TF over GST control) |
| AAAGGG | 1.12 fold enrichment (6-mer frequency, TF over GST control) |
| GCCTCC | 1.33 fold enrichment (6-mer frequency, TF over GST control) |
| GATATC | 1.9 fold enrichment (6-mer frequency, TF over GST control) |
| TACCCA | 1.03 fold enrichment (6-mer frequency, TF over GST control) |
| CTGACC | 1.23 fold enrichment (6-mer frequency, TF over GST control) |
| CCATCA | 1.15 fold enrichment (6-mer frequency, TF over GST control) |
| TACGTC | 1.16 fold enrichment (6-mer frequency, TF over GST control) |
| ATACGT | 1.09 fold enrichment (6-mer frequency, TF over GST control) |
| GGATAT | 2 fold enrichment (6-mer frequency, TF over GST control) |
| GGTCTA | 1.08 fold enrichment (6-mer frequency, TF over GST control) |
